Experimental data: PubChem BioAssay (NCATS)
Where “and” joins values, the source holds several entries; their conditions need not be identical. Equal values may be shown once. Inconclusive results are not listed. Where a structure was tested more than once in an assay, its records may differ in their call. Calls of active or inactive are those of the source. Unless noted, the call rests on the fitted dose curve; in most records, active means well fitted curve in the direction sought with a large enough effect; inconclusive means small, poorly fitted or top-dose-only effect, or another doubt; inactive means no such curve, though single readings can be large; an effect the other way counts as inactive or inconclusive.

Assays:
[1] = molecular target: Guanine nucleotide-binding protein G(i) subunit alpha-1 (Homo sapiens) (UniProt P63096); assay: qHTS Assay for Inhibitors of RGS12 GoLoco Motif Activity (Green Fluorophore) (AID 879);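 further: 0% = labeled peptide with Gαi1 and full inhibition = labeled peptide alone without protein; negative values mean loss of peptide binding seen as reduced polarization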
Chain of Guanine nucleotide-binding protein G(i) subunit alpha-1 (Homo sapiens) (P63096 whole entry, looked up): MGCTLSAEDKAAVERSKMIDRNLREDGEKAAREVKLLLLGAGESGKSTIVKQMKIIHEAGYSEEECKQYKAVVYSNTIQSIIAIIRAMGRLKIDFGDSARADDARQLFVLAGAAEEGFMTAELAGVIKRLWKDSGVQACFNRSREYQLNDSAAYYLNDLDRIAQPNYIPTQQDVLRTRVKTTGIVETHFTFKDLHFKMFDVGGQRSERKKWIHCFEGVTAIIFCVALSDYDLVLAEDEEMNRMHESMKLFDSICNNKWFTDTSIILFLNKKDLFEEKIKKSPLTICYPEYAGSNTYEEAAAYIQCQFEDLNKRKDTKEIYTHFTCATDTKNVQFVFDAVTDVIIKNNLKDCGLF
Summary of the method: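 A drop in FITC polarization marked displacement of the FITC-tagged RGS12 GoLoco peptide (10 nM) from Gαi1 (50 nM). Compounds were incubated 10 min at room temperature in Tris pH 7.5 buffer containing 150 mM NaCl, 0.1 mM GDP and 0.05% NP40; unlabeled peptide titration served as control.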

[2] = molecular target: Cytochrome P450 2C9 (Homo sapiens) (UniProt P11712); assay: qHTS Assay for Inhibitors and Substrates of Cytochrome P450 2C9 (AID 883); further: potency means the concentration at half of the fitted maximal effect; nearly all actives have a fitted effect of over 60% in size
Chain of Cytochrome P450 2C9 (Homo sapiens) (P11712 whole entry, looked up, canonical isoform): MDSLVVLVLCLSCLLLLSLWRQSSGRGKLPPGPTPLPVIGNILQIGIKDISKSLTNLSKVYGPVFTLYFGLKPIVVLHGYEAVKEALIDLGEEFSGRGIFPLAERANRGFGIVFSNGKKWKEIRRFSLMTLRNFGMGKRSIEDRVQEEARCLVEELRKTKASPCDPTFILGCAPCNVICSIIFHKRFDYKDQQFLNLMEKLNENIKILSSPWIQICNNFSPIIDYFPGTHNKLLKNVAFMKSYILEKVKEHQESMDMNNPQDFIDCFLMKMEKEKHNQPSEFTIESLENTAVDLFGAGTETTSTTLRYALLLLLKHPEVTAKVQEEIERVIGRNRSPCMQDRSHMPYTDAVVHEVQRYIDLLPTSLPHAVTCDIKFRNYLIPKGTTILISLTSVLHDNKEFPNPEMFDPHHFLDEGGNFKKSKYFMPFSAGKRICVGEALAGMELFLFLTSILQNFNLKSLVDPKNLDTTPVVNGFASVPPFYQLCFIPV
Summary of the method: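 10nM CYP2C9 + 100uM Luciferin-H (=KM), 25mM KPO4; cpd 10 min 37C; NADPH regen, 60 min 37C; stop/detect with P450 Glo-Buffer 20 min; luminescence. Norm. to 57uM sulphaphenazole as full inhibition.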

[3] = molecular target: Cytochrome P450 2C19 (Homo sapiens) (UniProt P33261); assay: qHTS Assay for Inhibitors and Substrates of Cytochrome P450 2C19 (AID 899); further: nearly all actives have a fitted effect of over 60% in size; further: potency means the concentration at half of the fitted maximal effect
Chain of Cytochrome P450 2C19 (Homo sapiens) (P33261 whole entry, looked up): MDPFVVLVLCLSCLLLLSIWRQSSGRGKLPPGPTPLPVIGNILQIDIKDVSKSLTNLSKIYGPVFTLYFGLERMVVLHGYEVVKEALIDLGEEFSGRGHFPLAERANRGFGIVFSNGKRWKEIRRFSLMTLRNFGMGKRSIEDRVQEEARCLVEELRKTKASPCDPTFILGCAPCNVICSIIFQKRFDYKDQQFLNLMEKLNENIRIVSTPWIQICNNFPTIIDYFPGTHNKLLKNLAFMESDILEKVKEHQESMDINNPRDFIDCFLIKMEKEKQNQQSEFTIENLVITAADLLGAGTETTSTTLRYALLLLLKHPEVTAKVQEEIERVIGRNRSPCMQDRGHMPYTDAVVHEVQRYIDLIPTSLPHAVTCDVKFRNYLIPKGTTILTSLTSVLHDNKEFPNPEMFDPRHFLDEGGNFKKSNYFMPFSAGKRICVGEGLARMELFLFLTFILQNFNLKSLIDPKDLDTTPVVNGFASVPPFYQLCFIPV
Summary of the method: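 Luminescent read-out of luciferin formed from Luciferin-H EGE (10uM, equal to KM). Enzyme 5nM in 50mM KPO4; compound added, 10 min at 37C, then NADPH regenerating system for 60 min at 37C. Full inhibition defined by 57uM ketoconazole.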

[4] = qHTS Assay for Identification of Small Molecule Agonists for Thrombopoietin (TPO) Signaling Pathway (AID 917); further: on the % scale 0 is the no-effect control and ±100 the full control effect
Summary of the method: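 Quantitative HTS for pathway activators: compounds were pin-transferred onto IL-3-starved Ba/F3 cells expressing human TPO receptor, TPO was added at its EC50 (26 pM final), and after 24 hrs at 37 C reporter luciferase was measured.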

[5] = molecular target: Pyruvate kinase (Leishmania mexicana) (UniProt Q27686); assay: qHTS Validation Assay for Inhibitors of Leishmania Mexicana Pyruvate Kinase (AID 945);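 further: 0% = DMSO only neutral control wells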
Chain of Pyruvate kinase (Leishmania mexicana) (Q27686 2-499 E452W): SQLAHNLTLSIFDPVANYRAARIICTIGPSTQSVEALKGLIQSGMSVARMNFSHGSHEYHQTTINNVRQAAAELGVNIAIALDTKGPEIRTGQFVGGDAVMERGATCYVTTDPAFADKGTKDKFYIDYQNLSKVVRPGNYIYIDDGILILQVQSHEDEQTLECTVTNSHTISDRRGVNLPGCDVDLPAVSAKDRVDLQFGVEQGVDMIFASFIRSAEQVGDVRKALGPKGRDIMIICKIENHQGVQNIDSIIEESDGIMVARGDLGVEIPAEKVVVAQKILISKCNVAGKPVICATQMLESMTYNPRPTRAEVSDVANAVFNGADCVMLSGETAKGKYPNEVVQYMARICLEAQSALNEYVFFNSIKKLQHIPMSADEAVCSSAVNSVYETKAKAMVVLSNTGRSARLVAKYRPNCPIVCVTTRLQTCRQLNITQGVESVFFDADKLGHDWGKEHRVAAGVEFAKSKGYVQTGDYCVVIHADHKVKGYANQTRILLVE
Summary of the method: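 Eight-point qHTS titrations; enzyme 0.2 nM LmPYK (E451W mutant); substrates 0.5 mM PEP, 0.1 mM ADP; 7 mM MgCl2; 1 h room temperature; PKLight luminescence normalized to neutral control.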

[6] = molecular target: Pyruvate kinase PKM (Homo sapiens) (UniProt P14618); assay: qHTS Assay for Activators of Human Muscle Pyruvate Kinase (AID 954; active means well fitted curve in the direction sought with a large enough effect, not every such curve was filed as active;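 further: 0% = uninhibited enzyme and -100% = no enzyme or full thiadiazolimine inhibition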)
Chain of Pyruvate kinase PKM (Homo sapiens) (P14618 whole entry, looked up): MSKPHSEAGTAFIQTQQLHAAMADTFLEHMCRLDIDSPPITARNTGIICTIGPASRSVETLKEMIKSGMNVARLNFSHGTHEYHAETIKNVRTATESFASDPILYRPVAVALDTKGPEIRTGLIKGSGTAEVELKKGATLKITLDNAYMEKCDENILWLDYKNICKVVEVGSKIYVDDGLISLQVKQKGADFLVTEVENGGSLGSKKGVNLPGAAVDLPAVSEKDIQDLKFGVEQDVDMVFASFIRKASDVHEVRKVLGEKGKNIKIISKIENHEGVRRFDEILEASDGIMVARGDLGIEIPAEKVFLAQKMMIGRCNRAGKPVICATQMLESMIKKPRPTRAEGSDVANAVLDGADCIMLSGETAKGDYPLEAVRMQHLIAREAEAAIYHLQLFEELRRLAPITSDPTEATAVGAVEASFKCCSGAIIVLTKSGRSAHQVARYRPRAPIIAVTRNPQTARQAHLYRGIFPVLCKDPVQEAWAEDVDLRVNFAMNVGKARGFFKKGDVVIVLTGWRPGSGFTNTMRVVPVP
Summary of the method: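 A coupled luminescent readout tracked ATP made from ADP by purified PKM2. Final conditions included 0.1 nM enzyme, PEP and ADP at 0.5 and 0.1 mM, pH 7.2 imidazole buffer with BSA, and a one-hour room-temperature reaction.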

[7] = molecular target: Alpha-galactosidase A (Homo sapiens) (UniProt P06280); assay: Counterscreen for Glucocerebrosidase Inhibitors: qHTS Assay for Human alpha-Galactosidase at pH 4.5 (AID 992); further: 0% is about no effect
Chain of Alpha-galactosidase A (Homo sapiens) (P06280 whole entry, looked up): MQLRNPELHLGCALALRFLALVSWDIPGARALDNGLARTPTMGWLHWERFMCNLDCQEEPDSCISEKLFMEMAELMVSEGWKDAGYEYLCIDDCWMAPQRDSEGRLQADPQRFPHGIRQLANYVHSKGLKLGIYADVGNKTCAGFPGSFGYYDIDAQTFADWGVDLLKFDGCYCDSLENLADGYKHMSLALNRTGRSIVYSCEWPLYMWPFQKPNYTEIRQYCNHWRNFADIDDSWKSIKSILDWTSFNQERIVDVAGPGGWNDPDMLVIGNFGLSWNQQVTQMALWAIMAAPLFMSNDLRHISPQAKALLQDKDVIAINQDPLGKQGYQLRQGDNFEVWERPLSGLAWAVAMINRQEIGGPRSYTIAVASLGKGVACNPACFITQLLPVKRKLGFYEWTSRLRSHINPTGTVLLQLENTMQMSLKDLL
Summary of the method: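 Citrate buffer pH 4.5, Tween-20 0.005%. Enzyme 2 nM, substrate 80 uM, 20 min RT. Stop pH 10. Fluorescence Ex 365/Em 440. AC50 by Hill fit.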

[8] = molecular target: alpha-glucosidase (Oryza sativa, rice) (UniProt Q653V4); assay: Counterscreen for Glucocerebrosidase Inhibitors: qHTS Assay for Rice alpha-Glucosidase at pH 5.0 (AID 997);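 further: 0% = full activity with enzyme and -100% = basal without enzyme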
Summary of the method: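 Endpoint fluorogenic assay at pH 5.0: compounds (0.7 nM to 77 uM) titrated against 4 nM rice enzyme and 400 uM 4-MU-alpha-glucoside for 20 min at room temperature; NaOH/glycine stop, read ex 365/em 440 nm, Hill-fitted AC50.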

[9] = qHTS assay for environmental chemicals that activate the Aryl hydrocarbon Receptor (AhR) signaling pathway (AID 651777); settings: 1A2-DRE human hepatoma cells, luciferase, 24 h; activation: stronger effect = higher value; further: % of control where 0% means no effect; nearly all actives have a fitted effect of over 15% in size
Summary of the method: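 Concentration–response screening used 1,200 1A2-DRE cells per well, 24 hr compound exposure (37 C, 5% CO2), and One-Glo luminescence as the AhR-driven CYP1A2 reporter signal.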

[10] = qHTS assay for small molecule agonists of the antioxidant response element (ARE) signaling pathway measured by Nrf2-dependant transcriptional activity (AID 720636; active means well fitted curve in the direction sought with a large enough effect in the repeat runs; an effect the other way counts as inactive or inconclusive; further: % of control where 0% means no effect)
Summary of the method: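 Attachment 6 hr at 37 C, then compound versus DMSO vehicle for 16 hr in ARE-luc HepG2 cells (1% dialyzed FBS); luminescence recorded 30 min after ONE-Glo addition at room temperature.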

[11] = qHTS assay for small molecule agonists of the antioxidant response element (ARE) signaling pathway measured by Nrf2-dependant transcriptional activity - cell viability counter screen (AID 720653; active means well fitted curve in the direction sought with a large enough effect in the repeat runs; an effect the other way counts as inactive or inconclusive; further: on the % scale 0 is the no-effect control and ±100 the full control effect); settings: ARE-bla HepG2 viability, CellTiter-Glo ATP luminescence, 16 h; stronger effect = lower value
Summary of the method: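 ARE-bla HepG2 cells treated with compounds for 16 h at 37C; this counter screen measures viability as intracellular ATP by CellTiter-Glo luminescence after 30 min at room temperature.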

[12] = qHTS assay for cell viability of HEK293 cells (AID 743288); settings: ATP luminescence (CellTiter-Glo), 18 h, stronger effect = lower value; further: on the % scale 0 is the no-effect control and ±100 the full control effect; nearly all actives have a fitted effect of over 50% in size
Summary of the method: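 Quantitative high-throughput screen: compounds were pinned onto parental HEK293 cells (2,000 per well) after a minimum 5 h settling at 37 C, incubated 18 h at 37 C, and intracellular ATP measured by luciferase luminescence.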

[13] = qHTS assay for cell viability of the p53RE-bla HCT-116 cell line (AID 743292); further: potency means the concentration at half of the fitted maximal effect; nearly all actives have a fitted effect of over 55% in size
Summary of the method: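 Compound-exposed HCT-116 (p53RE-bla) cells, 4,000 per well, were kept 16 h at 37 C following a 5 h preincubation. Cell number was estimated from total ATP by CellTiter-Glo luminescence read after 30 min at room temperature.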

[14] = molecular target: Nuclear receptor subfamily 1 group I member 2 (Rattus norvegicus) (UniProt Q9R1A7); assay: qHTS assay for small molecule activators of the rat pregnane X receptor (rPXR) signaling pathway (AID 651751; call rule not given here; further: 0% is about no effect); settings: rPXR reporter cells, luciferase (One-Glo), 24 h
Chain of Nuclear receptor subfamily 1 group I member 2 (Rattus norvegicus) (Q9R1A7 whole entry, looked up): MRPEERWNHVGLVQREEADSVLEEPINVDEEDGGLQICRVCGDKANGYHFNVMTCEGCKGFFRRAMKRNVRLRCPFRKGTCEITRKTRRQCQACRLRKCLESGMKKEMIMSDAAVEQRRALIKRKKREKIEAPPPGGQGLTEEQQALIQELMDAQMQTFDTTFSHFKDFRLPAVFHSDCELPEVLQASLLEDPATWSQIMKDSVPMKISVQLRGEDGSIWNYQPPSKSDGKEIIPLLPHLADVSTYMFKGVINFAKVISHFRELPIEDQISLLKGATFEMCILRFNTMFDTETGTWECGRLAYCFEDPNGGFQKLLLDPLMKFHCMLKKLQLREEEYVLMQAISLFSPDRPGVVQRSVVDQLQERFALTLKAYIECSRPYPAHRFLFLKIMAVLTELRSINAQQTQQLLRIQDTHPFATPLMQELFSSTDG

[15] = Viability counterscreen for antagonist of constitutive androstane receptor (CAR) against the NCATS DSHEA and TCM libraries (AID 1794837);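 further: compound exposure lasted 24 h before viability reading; 0% is about no effect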
Summary of the method: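 Fluorescence from CellTiter-Fluor reports live-cell protease activity in HepG2-CYP2B6-hCAR cells treated for 24 h with substances alongside 48 uM CITCO.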

[16] = molecular target: Nuclear receptor subfamily 1 group I member 3 (Homo sapiens) (UniProt Q14994); assay: Primary qHTS for agonist of constitutive androstane receptor (CAR) against the NCATS DSHEA and TCM libraries (AID 1794839);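 further: HepG2 cells expressing human CAR with a CYP2B6 reporter plus PK11195 antagonist; luciferase reporter luminescence read with ONE-Glo; 0% is about no effect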
Chain of Nuclear receptor subfamily 1 group I member 3 (Homo sapiens) (Q14994 whole entry, looked up): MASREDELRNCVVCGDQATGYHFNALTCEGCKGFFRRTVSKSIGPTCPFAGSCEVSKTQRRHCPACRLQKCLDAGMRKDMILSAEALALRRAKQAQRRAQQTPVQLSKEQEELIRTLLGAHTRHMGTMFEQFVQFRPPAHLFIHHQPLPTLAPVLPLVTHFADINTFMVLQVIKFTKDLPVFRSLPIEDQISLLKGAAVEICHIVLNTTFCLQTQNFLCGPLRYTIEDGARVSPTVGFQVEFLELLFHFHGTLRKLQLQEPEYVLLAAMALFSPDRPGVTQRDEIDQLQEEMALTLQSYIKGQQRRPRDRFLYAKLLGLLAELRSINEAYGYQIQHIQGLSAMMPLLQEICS
Summary of the method: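 Cells stably carrying hCAR and a CYP2B6 reporter (HepG2 background) are seeded and allowed 5 h to adhere. Substances at multiple concentrations are added alongside 0.75 µM PK11195, and luciferase signal is measured after 24 h.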

[17] = HepG2 viability counterscreen (readout 2: ATP content) against the NCATS DSHEA and TCM libraries (AID 1794840);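 further: HepG2 cells exposed to substances for about 24 h; 0% is about no effect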
Summary of the method: (§1)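 Cytotoxicity was assessed in HepG2 cells plated at 1,000 cells/well and exposed for about 24 hours to a concentration series. Protease activity and ATP content were measured sequentially in each well.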

[18] = HepG2 viability counterscreen (readout 1: protease activity) against the NCATS DSHEA and TCM libraries (AID 1794841);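 further: cells exposed to compounds for about 24 h before the protease read; 0% is about no effect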
Summary of the method: as §1

[19] = molecular target: Cytochrome P450 2D6 (Homo sapiens) (UniProt P10635); assay: qHTS for inhibitors of CYP2D6 against the NCATS DSHEA and TCM libraries (AID 1919972); further: on the % scale 0 is the no-effect control and ±100 the full control effect
Chain of Cytochrome P450 2D6 (Homo sapiens) (P10635 whole entry, looked up): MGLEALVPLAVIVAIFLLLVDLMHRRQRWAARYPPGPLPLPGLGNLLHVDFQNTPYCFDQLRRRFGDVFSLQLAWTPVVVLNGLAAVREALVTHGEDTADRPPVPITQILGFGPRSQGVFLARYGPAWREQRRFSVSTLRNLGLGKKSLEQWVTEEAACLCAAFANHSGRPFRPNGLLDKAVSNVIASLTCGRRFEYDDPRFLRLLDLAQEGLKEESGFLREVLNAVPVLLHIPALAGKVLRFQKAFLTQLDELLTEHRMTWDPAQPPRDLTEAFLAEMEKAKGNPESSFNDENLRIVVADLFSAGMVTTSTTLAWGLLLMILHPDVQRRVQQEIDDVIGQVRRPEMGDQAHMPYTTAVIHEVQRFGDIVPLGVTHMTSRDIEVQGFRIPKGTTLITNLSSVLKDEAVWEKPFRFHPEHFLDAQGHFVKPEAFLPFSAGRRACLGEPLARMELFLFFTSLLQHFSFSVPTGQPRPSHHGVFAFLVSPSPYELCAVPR
Summary of the method: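 CYP2D6 enzyme with pro-luciferin substrate in manufacturer buffer (typically 100 mM KPO4), preincubated 15 min RT with substances (most at 19.5 nM upward); NADPH regeneration system (1x) started 30–45 min RT reaction; P450-Glo luminescence read after 30 min; quinidine as intraplate control.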

[20] = molecular target: Cytochrome P450 2C9 (Homo sapiens) (UniProt P11712); assay: qHTS for inhibitors of CYP2C9 against the NCATS DSHEA and TCM libraries (AID 1919973);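 further: luminogenic pro-luciferin CYP2C9 substrate turned into luciferin with NADPH regeneration; series mostly up to about 34 µM; on the % scale 0 is the no-effect control and ±100 the full control effect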
Summary of the method: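 Concentration-response screening with isoform-matched pro-luciferin substrates. The CYP reaction was initiated by NADPH regenerating solution and ran 30-45 min in darkness at room temperature.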

CN(CCOc1ccc(C[C@H](Nc2ccccc2C(=O)c2ccccc2)C(=O)O)cc1)c1ccccn1
inactive and 3.98 µM (active): Potency [3]
inactive: outcome [1] | outcome [4] | Potency [5] | outcome [6] | outcome [7] | outcome [8] | activation [9] 3.94% | outcome [10] | max response [11] 2.06% | max response [12] -5.97% | max response [14] 1.12%
active: Potency [2] 10 µM | Potency [13] 50.1 µM

C[C@H]1[C@H](C)CC[C@]2(C(=O)O)CC[C@]3(C)C(=CC[C@@H]4[C@@]5(C)CC[C@H](O)C(C)(C)[C@@H]5CC[C@]43C)[C@H]12
inactive: outcome [15] | outcome [16] | outcome [17] | outcome [18] | Potency [19] | Potency [20]
